In PubChem BioAssay:
Calls of active or inactive are those of the source. Unless noted, how the calls were made is not given here.

Experiments:
[1] = resazurin metabolic signal in HepG2 cells – cell-based, resazurin fluorescence, 24 h, PK04 Diversity Set, profiling panel (AID 1172); settings: HepG2 viability, higher = more signal
[2] = budding yeast growth changes without added modifier – OD600, strain BY4716, 24 h, basal condition, primary screen (AID 1173); settings: S. cerevisiae BY4716 growth, OD600, 24 h; higher = more signal, called active from +8 up or from −8 down
[3] = viability profiling in MM1S myeloma cells – cell-based, resazurin fluorescence, basal, 24 h, PK04 Diversity Set, profiling panel (AID 1174); settings: higher = more signal, called active from +8 up or from −8 down;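 further: MM1S multiple myeloma cell line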
[4] = target: Dihydroorotate dehydrogenase (quinone), mitochondrial (Plasmodium falciparum (isolate 3D7)) (UniProt Q08210); assay: inhibition of P. falciparum DHODH – biochemical, C-terminal His tag, absorbance 600 nm, primary screen (AID 1175); settings: PfDHODH enzyme, DCIP absorbance 600 nm; higher = more signal, called active from +8 up or from −8 down;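 further: recombinant parasite enzyme with a five histidine tag at its C terminus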
Sequence of Dihydroorotate dehydrogenase (quinone), mitochondrial (Plasmodium falciparum (isolate 3D7)) (Q08210 whole entry, looked up): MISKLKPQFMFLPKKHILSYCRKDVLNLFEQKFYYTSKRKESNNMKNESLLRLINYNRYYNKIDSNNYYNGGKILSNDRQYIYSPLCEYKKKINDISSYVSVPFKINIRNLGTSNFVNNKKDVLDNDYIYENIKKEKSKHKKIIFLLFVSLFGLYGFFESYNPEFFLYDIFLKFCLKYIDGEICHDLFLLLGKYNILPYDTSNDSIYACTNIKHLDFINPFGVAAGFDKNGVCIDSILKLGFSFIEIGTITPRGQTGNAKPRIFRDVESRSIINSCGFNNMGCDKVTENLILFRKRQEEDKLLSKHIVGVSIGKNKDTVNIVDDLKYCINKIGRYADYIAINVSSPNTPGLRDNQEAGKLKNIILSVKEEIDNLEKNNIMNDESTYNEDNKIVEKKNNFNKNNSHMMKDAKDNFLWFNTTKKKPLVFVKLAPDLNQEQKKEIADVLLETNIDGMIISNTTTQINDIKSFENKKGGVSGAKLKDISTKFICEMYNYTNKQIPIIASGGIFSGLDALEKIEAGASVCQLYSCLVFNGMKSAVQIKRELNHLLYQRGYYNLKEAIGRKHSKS

[5] = inhibition of PAO1 biofilm formation – strain PAO1, LB-PBS medium, absorbance 600 nm, primary screen (AID 1176); settings: P. aeruginosa PAO1 growth/biofilm, A600, 12 h; higher = more signal
[6] = growth modulation of vineyard yeast isolate – strain RM11-1a, OD600, basal, 24 h, primary screen (AID 1177);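 further: cultures grown under basal conditions with no added stressor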; settings: S. cerevisiae RM11-1a growth, OD600, 24 h; higher = more signal, called active from +8 up or from −8 down
[7] = growth of efflux-deficient E. coli DRC39 – strain DRC39, OD650, 24 h, E. coli filamentation inducers, primary screen (AID 1178);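 further: growth measured as culture turbidity by optical density at 650 nm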; settings: E. coli DRC39 acrAB, higher = more signal, called active from +8 up or from −8 down
[8] = growth of efflux-deficient E. coli DRC39 – strain DRC39, OD650, 48 h, E. coli filamentation inducers, primary screen (AID 1179);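 further: screen aims at cell division blockers that make cells filament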; settings: E. coli DRC39 delta-acrAB growth, higher = more signal, called active from +8 up or from −8 down
[9] = viability profiling in RPMI8226 myeloma cells – cell-based, resazurin fluorescence, basal, 24 h, PK04 Diversity Set, profiling panel (AID 1180); settings: higher = more signal;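 further: RPMI8826 multiple myeloma cell line at 5000 cells per well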
[10] = target: E3 ubiquitin-protein ligase XIAP (Homo sapiens) (UniProt P98170); assay: small molecules binding XIAP protein – biophysical, small-molecule microarray, fluorescence 635 nm, primary screen (AID 1181); settings: higher = more signal;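 further: score merges 667 nm emission and signal to noise over triplicate slides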
Sequence of E3 ubiquitin-protein ligase XIAP (Homo sapiens) (P98170 whole entry, looked up, the tested form may be a part): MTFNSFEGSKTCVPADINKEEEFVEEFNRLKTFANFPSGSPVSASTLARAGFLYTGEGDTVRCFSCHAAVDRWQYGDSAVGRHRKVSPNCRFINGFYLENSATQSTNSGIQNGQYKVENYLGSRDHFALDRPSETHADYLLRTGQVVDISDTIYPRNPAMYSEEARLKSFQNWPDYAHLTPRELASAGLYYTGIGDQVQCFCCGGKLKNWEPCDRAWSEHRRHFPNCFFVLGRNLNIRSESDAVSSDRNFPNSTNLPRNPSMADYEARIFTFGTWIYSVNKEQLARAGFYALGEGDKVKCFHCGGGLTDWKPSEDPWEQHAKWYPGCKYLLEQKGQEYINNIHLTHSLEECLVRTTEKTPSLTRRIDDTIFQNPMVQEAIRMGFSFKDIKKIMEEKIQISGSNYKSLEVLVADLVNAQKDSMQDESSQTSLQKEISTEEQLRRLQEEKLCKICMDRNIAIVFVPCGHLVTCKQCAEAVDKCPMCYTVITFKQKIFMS

[11] = tested on: XIP peptide (Xip251-270) binding; assay: XIP fragment 251-270 binding compounds – biochemical, small-molecule microarray, fluorescence 635/667 nm, 0.1 µg/mL protein, primary screen (AID 1182); settings: fluorescent protein binding, 635 nm, higher = more signal, called active from +8 up or from −8 down
[12] = tested on: XIP peptide (Xip251-270); assay: compounds binding XIP fragment 251-270 – biochemical, small-molecule microarray, fluorescence 635/667 nm, 0.5 µg/mL protein, primary screen (AID 1183); settings: fluorescence 635 nm, higher = more signal
[13] = blood-stage malaria parasite viability loss – strain 3D7, DAPI fluorescence, 100 nL, primary screen (AID 1184);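 further: parasites grown inside human red blood cells in medium with human serum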; settings: P. falciparum 3D7 growth, 3 d, higher = more signal
[14] = target: Homeobox protein Hox-A13 (Mus musculus) (UniProt Q62424); assay: disruptors of Hoxa13 oligonucleotide interaction – biochemical, fluorescence polarization, labeled oligonucleotide, primary screen (AID 1185); settings: Hoxa13:DNA binding, 15 min, higher = more signal, called active from +8 up or from −8 down
Sequence of Homeobox protein Hox-A13 (Mus musculus) (Q62424 whole entry, looked up): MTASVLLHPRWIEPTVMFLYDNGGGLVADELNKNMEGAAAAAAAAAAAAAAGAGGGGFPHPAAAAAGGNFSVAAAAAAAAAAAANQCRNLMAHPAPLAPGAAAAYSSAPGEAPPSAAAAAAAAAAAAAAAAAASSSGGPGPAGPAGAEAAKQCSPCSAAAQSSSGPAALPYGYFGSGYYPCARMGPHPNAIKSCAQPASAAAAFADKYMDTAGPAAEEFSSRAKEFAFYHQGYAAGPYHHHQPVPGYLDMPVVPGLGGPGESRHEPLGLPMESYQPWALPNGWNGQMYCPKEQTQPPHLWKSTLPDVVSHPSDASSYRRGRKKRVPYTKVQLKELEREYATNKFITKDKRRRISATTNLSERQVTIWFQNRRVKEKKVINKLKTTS

[15] = blockers of DNA damage checkpoint Chk1 activation – imaging, HeLa, hydroxyurea, phospho-Chk1 antibody, percent positive cells, primary screen (AID 1186); settings: hydroxyurea-induced phospho-Chk1 immunofluorescence imaging, higher = more signal
[16] = blockers of DNA damage checkpoint Chk1 activation – imaging, HeLa, hydroxyurea, phospho-Chk1 nuclear intensity, primary screen (AID 1187); settings: hydroxyurea-induced phospho-Chk1 immunofluorescence imaging, higher = more signal

SMILES | z-score [1] | z-score [2] | z-score [3] | composite z-score [4] | z-score [5] | z-score [6] | z-score [7] | z-score [8] | z-score [9] | composite z-score [10] | composite z-score [11] | composite z-score [12] | z-score [13] | z-score [14] | z-score [15] | z-score [16]
C=CC[C@]1(C(=O)N2CCOCC2)N=C(c2ccc(OCCCO)cc2)O[C@H]1c1ccccc1CN=[N+]=[N-] | -0.744 | -0.33 (inactive) | -0.574 (inactive) | 0.155 (inactive) | -0.497 (inactive) | 0.301 (inactive) | -0.186 (inactive) | 0.0726 (inactive) | -1.03 | 0.208 | 0.349 (inactive) | 0.836 | -2.33 | -4.04 (inactive) | -0.552 (inactive) | -0.429 (inactive)
COCCOC(=O)N1C(=O)[C@@]2(c3cc(C#CC4(O)CCCCCC4)ccc31)[C@H](C(=O)N1CCc3cc(OC)c(OC)cc3C1)[C@H]1C(=O)O[C@H](c3ccccc3)[C@H](c3ccccc3)N1[C@@H]2c1ccccc1OCCO | 0.032 | 1.96 (inactive) | 0.162 (inactive) | 0.666 (inactive) | 1.01 (inactive) | 2.98 (inactive) | -0.0554 (inactive) | 0.585 (inactive) | 0.793 | 0.0297 | -0.0915 (inactive) | 0.771 | -1.99 | 0.772 (inactive) | 0.286 (inactive) | 1.13 (inactive)
COc1cccc(C)c1NC(=O)O[C@H]1[C@H](OC(=O)Nc2ccccc2)[C@H](OC(=O)Nc2ccccc2)[C@@H](OC)O[C@@H]1CO | -1.22 | 0.803 (inactive) | -2.2 (inactive) | 0.111 (inactive) | 0.565 (inactive) | 0.673 (inactive) | 0.462 (inactive) | -0.358 (inactive) | -1.65 | 0.0744 | 1.57 (inactive) | 0.401 | -1.51 | -5.38 (inactive) | -0.0198 (inactive) | 0.136 (inactive)
O=C1N(Cc2ccccc2)c2ccccc2[C@H]2OC(c3ccc(OCCCO)cc3)=N[C@@]12CCS(=O)(=O)c1ccccc1 | -0.362 | 1.21 (inactive) | -0.56 (inactive) | 0.876 (inactive) | 1.47 (inactive) | 2.68 (inactive) | 0.244 (inactive) | -0.939 (inactive) | -0.509 | 0.12 | 0.0535 (inactive) | 0.371 | -2.56 | -1.54 (inactive) | -0.103 (inactive) | -0.0726 (inactive)
O=C(C=C(CC(O)c1cccc(Cl)c1)OCCF)OCCF (stereo not given) | -0.0453 | -1.47 (inactive) | 0.0592 (inactive) | -2.48 (inactive) | -0.777 (inactive) | -1.33 (inactive) | -0.0441 (inactive) | 1.04 (inactive) | 0.335 | 0.237 | 0.0562 (inactive) | -1.21 | 0.186 | -1.34 (inactive) | -0.608 (inactive) | -0.48 (inactive)
COC(=O)[C@@]1(Cc2ccc(OC)cc2)[C@H]2c3cc(C(=O)N4CCCC4)n(CCF)c3C[C@H]2CN1C(=O)c1ccccc1 | -0.952 | 1.1 (inactive) | -2.21 (inactive) | 0.0648 (inactive) | 1.06 (inactive) | 0.977 (inactive) | -1.52 (inactive) | -1.09 (inactive) | -1.72 | -0.0471 | 1.24 (inactive) | 0.388 | -1.8 | -5.44 (inactive) | 0.128 (inactive) | -0.0625 (inactive)
C=CCOC(=O)[C@@H]1[C@H]2C(=O)O[C@H](c3ccccc3)[C@H](c3ccccc3)N2[C@H](c2ccc(OCCOC(=O)[C@@H]3C[C@@H]4C(=O)N[C@@H](CCCCNC(C)=O)C(=O)N4[C@@H]3c3ccc(O)cc3)cc2)[C@@]12C(=O)Nc1ccc(I)cc12 | 0.971 | 1.8 (inactive) | 0.668 (inactive) | -1.19 (inactive) | 0.42 (inactive) | 1.67 (inactive) | 0.514 (inactive) | 0.099 (inactive) | 0.616 | 0.158 | 0.0787 (inactive) | 0.794 | -1.61 | -0.385 (inactive) | 0.552 (inactive) | 0.882 (inactive)
O=c1c2ccc(Br)cc2nc(-c2ccccc2)n1Cc1cccc(O)c1 | -0.187 | -2.04 (inactive) | -1.1 (inactive) | 0.515 (inactive) | 0.186 (inactive) | 0.159 (inactive) | 0.362 (inactive) | 0.39 (inactive) | -0.0974 | -0.151 | 0.0521 (inactive) | 0.748 | -0.772 | -3.01 (inactive) | -0.005 (inactive) | -0.24 (inactive)
O=C(N1CCOCC1)[C@@]1(CCS(=O)(=O)c2ccccc2)COC(c2ccc(OCCCO)cc2)=N1 | 0.0754 | 0.0036 (inactive) | -0.262 (inactive) | 0.0576 (inactive) | 0.193 (inactive) | 0.0216 (inactive) | -0.0668 (inactive) | 0.589 (inactive) | -0.387 | -0.02 | 0.429 (inactive) | 0.599 | -1.34 | -5.88 (inactive) | 0.145 (inactive) | 0.273 (inactive)
CCCc1cc2c(n1Cc1ccc(OC)cc1)C(C)C1CN(C(=O)c3ccccc3)C(C)(C(=O)OC)C21 (stereo not given) | -1.34 | 1.08 (inactive) | -1.69 (inactive) | -0.118 (inactive) | 1.21 (inactive) | 0.864 (inactive) | -1.09 (inactive) | -0.395 (inactive) | -1.7 | 0.493 | -0.0607 (inactive) | 0.174 | -1.42 | -3.45 (inactive) | 0.5 (inactive) | 0.396 (inactive)
CN(C)C(=O)[C@]1(Cc2ccccc2N=[N+]=[N-])N=C(c2ccc(OCCCO)cc2)O[C@@H]1c1ccccc1CN=[N+]=[N-] | 2.37 | -1.93 (inactive) | -1.13 (inactive) | -0.106 (inactive) | -0.165 (inactive) | -0.495 (inactive) | 0.804 (inactive) | 0.7 (inactive) | -0.997 | 0.152 | 0.304 (inactive) | 0.312 | -2.48 | -4.68 (inactive) | -0.191 (inactive) | 0.269 (inactive)
CN(C)CCCNC(=O)[C@@]1(Cc2ccccc2I)c2ccccc2C(=O)N(Cc2ccccc2Cl)[C@H]1c1ccc(CO)cc1 | -6.48 | -7.72 (inactive) | -8.82 (active) | -0.205 (inactive) | -0.233 (inactive) | -0.0889 (inactive) | -0.268 (inactive) | -1.26 (inactive) | -6.59 | 0.166 | 0.191 (inactive) | 0.774 | -2.21 | -0.316 (inactive) | -0.022 (inactive) | -0.461 (inactive)
CCCCC(=C=CC[C@H](O)c1cccc(OCCO)c1)C[C@H](O)COCc1ccccc1 | 1.38 | -0.919 (inactive) | 0.202 (inactive) | -1.06 (inactive) | 0.342 (inactive) | 0.178 (inactive) | 0.525 (inactive) | 0.122 (inactive) | 0.774 | -0.165 | 1.4 (inactive) | 0.752 | -1.88 | -4.78 (inactive) | -0.0835 (inactive) | 0.0554 (inactive)
Cc1ccccc1C(O)C1C=CC2C(=O)N(C)C(=O)C2N1Nc1ccc([N+](=O)[O-])cc1[N+](=O)[O-] (stereo not given) | -0.138 | 1.09 (inactive) | -0.729 (inactive) | -0.286 (inactive) | 0.186 (inactive) | 0.446 (inactive) | -0.456 (inactive) | -0.401 (inactive) | -0.963 | -0.0172 | 3.99 (inactive) | 0.476 | 0.368 | -4.08 (inactive) | 0.348 (inactive) | -0.0828 (inactive)
C[C@H]1ON(c2ccccc2)[C@@H](c2ccccc2)[C@@H]1C(=O)N1C(=O)OC[C@@H]1c1ccccc1 | 0.565 | 0.551 (inactive) | 0.715 (inactive) | -0.199 (inactive) | -0.189 (inactive) | 1.5 (inactive) | 0.259 (inactive) | -0.0075 (inactive) | 0.942 | -0.123 | -0.222 (inactive) | 0.195 | -0.968 | -2.12 (inactive) | -0.134 (inactive) | -0.154 (inactive)
